{
  "source": "the supplement of paper PMC12350171",
  "note": "Counter-ions that a name gives are not always drawn.",
  "data": [
    {"test_system": "Haemophilus parainfluenzae", "experiment": "growth AUC normalised to DMSO control (fraction of control); higher = less growth inhibition, active = hit call of the paper", "conditions": "20 µM;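 active = AUC significantly below DMSO controls by Student t-fit with adjusted P under 0.01; inactive = not significantly reduced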", "summary_of_the_method": "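For the AUC endpoint, growth curves were integrated by the trapezoidal rule up to the exponential-to-stationary transition and normalised to DMSO controls on the same plate. The curves came from OD578 readings taken hourly for 24 h, in three biological replicates. Pathogens had been passaged anaerobically twice and inoculated at an OD578 of 0.01 into pre-reduced mGAM plates carrying 20 μM compound and 1% DMSO, sealed with breathable membranes. Medium for Haemophilus parainfluenzae also contained hemin and NAD.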", "values": [
      {"compound": "CN1CCCN=C1/C=C/c1cccc(O)c1", "note": "[Oxantel pamoate]", "growth AUC normalised to DMSO control": "0.916 (inactive)"},
      {"compound": "Cn1c(=O)c2nc[nH]c2n(C)c1=O", "note": "[Theophylline monohydrate]", "growth AUC normalised to DMSO control": "0.98 (inactive)"},
      {"compound": "O=C(O[C@@H]1C[C@@H]2C[C@H]3C[C@H](C1)N2CC3=O)c1c[nH]c2ccccc12", "note": "[Dolasetron mesilate]", "growth AUC normalised to DMSO control": "1.06 (inactive)"},
      {"compound": "CC1(C)O[C@@H]2C[C@H]3[C@@H]4C[C@H](F)C5=CC(=O)C=C[C@]5(C)[C@@]4(F)[C@@H](O)C[C@]3(C)[C@]2(C(=O)CO)O1", "note": "[Fluocinolone acetonide]", "growth AUC normalised to DMSO control": "0.995 (inactive)"},
      {"compound": "O=C(OCC(O)CO)c1ccccc1Nc1ccnc2cc(Cl)ccc12", "note": "(stereo not given) [Glafenine hydrochloride]", "growth AUC normalised to DMSO control": "0.978 (inactive)"},
      {"compound": "O=C(O)c1ccccc1C(=O)Nc1ccc(S(=O)(=O)Nc2nccs2)cc1", "note": "[Phthalylsulfathiazole]", "growth AUC normalised to DMSO control": "1 (inactive)"},
      {"compound": "CC1(C)OC(=O)NC1=O", "note": "[Dimethadione]", "growth AUC normalised to DMSO control": "1 (inactive)"},
      {"compound": "NC(N)=Nc1nc(CSCC/C(N)=N/S(N)(=O)=O)cs1", "note": "[Famotidine]", "growth AUC normalised to DMSO control": "0.975 (inactive)"},
      {"compound": "Cc1ccc(S(=O)(=O)NC(=O)NN2CCCCCC2)cc1", "note": "[Tolazamide]", "growth AUC normalised to DMSO control": "1.04 (inactive)"},
      {"compound": "CC(C)(S)C(N)C(=O)O", "note": "(racemic) [D,L-Penicillamine]", "growth AUC normalised to DMSO control": "0.981 (inactive)"},
      {"compound": "CNc1ncnc2c1ncn2[C@@H]1O[C@H](CO)[C@@H](O)[C@H]1O", "note": "[N6-methyladenosine]", "growth AUC normalised to DMSO control": "1.01 (inactive)"},
      {"compound": "CN(C)CCC=C1c2ccccc2C=Cc2ccccc21", "note": "[Cyclobenzaprine hydrochloride]", "growth AUC normalised to DMSO control": "0.893 (inactive)"},
      {"compound": "NC(=O)c1cc[n+](CC2=C(C(=O)[O-])N3C(=O)[C@@H](NC(=O)[C@@H](c4ccccc4)S(=O)(=O)O)[C@H]3SC2)cc1", "note": "[Cefsulodin sodium salt]", "growth AUC normalised to DMSO control": "0.912 (inactive)"},
      {"compound": "C[C@@H](c1ncncc1F)[C@](O)(Cn1cncn1)c1ccc(F)cc1F", "note": "[Voriconazole]", "growth AUC normalised to DMSO control": "0.977 (inactive)"},
      {"compound": "CC(C)NCC(O)c1ccc(O)c(O)c1", "note": "(single isomer, unassigned; (-)) [(-) Isoproterenol hydrochloride]", "growth AUC normalised to DMSO control": "1.03 (inactive)"},
      {"compound": "Cc1cc(C)nc(NS(=O)(=O)c2ccc(N)cc2)n1", "note": "[Sulfamethazine sodium salt]", "growth AUC normalised to DMSO control": "0.999 (inactive)"},
      {"compound": "COc1cc(OC)c(C(=O)CCCN2CCCC2)c(OC)c1", "note": "[Buflomedil hydrochloride]", "growth AUC normalised to DMSO control": "1.01 (inactive)"},
      {"compound": "CN(C)CCC(c1ccccc1)c1ccccn1", "note": "(stereo not given) [Pheniramine maleate]", "growth AUC normalised to DMSO control": "0.999 (inactive)"},
      {"compound": "O=S(=O)(O)CCS", "note": "[Coenzyme M]", "growth AUC normalised to DMSO control": "1.06 (inactive)"},
      {"compound": "CN[C@@H]1[C@@H](O)[C@@H](O[C@@H]2[C@@H](O)[C@H](O[C@H]3OC(CN)=CC[C@H]3N)[C@@H](N)C[C@H]2N)OC[C@]1(C)O", "note": "[Sisomicin sulfate]", "growth AUC normalised to DMSO control": "0.864 (inactive)"},
      {"compound": "O=C(Nc1cccc2c(=O)cc(-c3nnn[nH]3)oc12)c1ccc(OCCCCc2ccccc2)cc1", "note": "[Pranlukast]", "growth AUC normalised to DMSO control": "0.996 (inactive)"},
      {"compound": "CCCCN(CCCC)CCCOC(=O)c1ccc(N)cc1", "note": "[Butacaine]", "growth AUC normalised to DMSO control": "0.998 (inactive)"},
      {"compound": "CCCN[C@H]1CCc2nc(N)sc2C1", "note": "[Pramipexole dihydrochloride]", "growth AUC normalised to DMSO control": "0.985 (inactive)"},
      {"compound": "C#C[C@]1(O)CC[C@H]2[C@@H]3CCc4cc(OC)ccc4[C@H]3CC[C@@]21C", "note": "[Mestranol]", "growth AUC normalised to DMSO control": "1.02 (inactive)"},
      {"compound": "CC(Cc1cccc(C(F)(F)F)c1)NCCOC(=O)c1ccccc1", "note": "(stereo not given) [Benfluorex]", "growth AUC normalised to DMSO control": "0.93 (inactive)"}
    ]}
  ]
}
